Screening results (PubChem)
ssDAF12 agonist = S. stercoralis DAF-12 activation, primary screen | HEK293 ssDAF-12/GRIP1 lit1-tk-luc reporter, luminescence; % of 3 µM dafachronic acid response | activation, % at 6.8 µM | 370,000 tested, 1% active;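 active means activation above the mean over all tested compounds plus 3 SD, cut at about 0.9% in these data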;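 further: 0% = DMSO-only wells and 100% = 3 µM delta7-dafachronic acid wells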
DAX1 inh-1 = NR0B1 (DAX1) inhibition. P51843. inhibition, % at 6.75 µM. HEK293 Gal4-DAX1 luciferase reporter, luminescence. 340,000 tested, 0.99% active;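 active means inhibition above the mean over all tested compounds plus 3 SD, cut at about 4.2% in these data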;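 further: 0% = DAX1-transfected cells with DMSO and 100% = empty-vector control cells with DMSO; inhibition shows as a rise in luminescence from relieved DAX1 repression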
Target sequence (P51843 207-470 limits assumed): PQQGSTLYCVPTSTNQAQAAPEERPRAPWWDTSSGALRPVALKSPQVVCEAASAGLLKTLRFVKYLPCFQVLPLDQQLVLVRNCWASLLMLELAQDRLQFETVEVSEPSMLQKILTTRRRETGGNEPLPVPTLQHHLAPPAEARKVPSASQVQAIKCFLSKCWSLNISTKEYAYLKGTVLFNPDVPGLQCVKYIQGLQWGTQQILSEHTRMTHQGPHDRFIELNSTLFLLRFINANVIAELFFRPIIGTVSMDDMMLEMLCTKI
AHR activator = human AHR activation. 320,000 tested, 2.5% active. AID 2796. P35869. AHR-responsive luciferase reporter cells, luminescence. activation, % at 5 µM; in the data active means activation above about 47%;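 further: 0% = vehicle wells and 100% = reference agonist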
hgDAF12 agonist = hgDAF-12 agonism, primary luciferase screen; activation, % at 6.8 µM; 370,000 tested, 1.8% active; HEK293 GAL4-hgDAF12 UAS-luciferase reporter, agonist luminescence; normalized to butyrate control;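 active means activation above a cutoff set at the mean of all screened compounds plus 3 SD, cut at about 10% in these data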;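 further: 0% = DMSO wells and 100% = sodium butyrate wells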
hcDAF-12 act = activates DAF-12 receptor from parasite H. contortus; HEK293 hcDAF-12 lit1-tk-luc reporter, luminescence; 0% DMSO, 100% Δ7-dafachronic acid; activation, % at 6.8 µM; 370,000 tested, 1.4% active; AID 652067;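 active means activation above the mean of all tested compounds plus 3 SD, cut at about 5.5% in these data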;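 further: 100% = response to 3 µM Δ7-dafachronic acid high control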
DAX1 inh-2 = DAX1 (NR0B1) inhibition, primary screen; HEK293T StAR-luciferase reporter, SF-1/DAX-1 repression relief; inhibition, % at 6.8 µM; 370,000 tested, 1.1% active; AID 652010;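 active means inhibition above the mean over all tested compounds plus 3 SD, cut at about 3.6% in these data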;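 further: 0% = DAX-1 cells with DMSO and 100% = cells lacking DAX-1 with DMSO; higher inhibition means more luminescence from relief of DAX-1 repression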
* = called active by the depositor; / = not tested or not shown. The list is not random: actives were taken first. Their share in the collection is about 5.7%.

SMILES | ssDAF12 agonist | DAX1 inh-1 | AHR activator | hgDAF12 agonist | hcDAF-12 act | DAX1 inh-2
O=C(NC(=S)NCCCN1CCOCC1)c1cccc2ccccc12 | -2 | 0 | 6 | 0 | -1 | 0
COc1ccc(C/C(C)=N\NC(=O)c2c[nH]c3ccccc23)cc1OC | 0 | 1 | 53* | 5 | 3 | 1
COC(=O)[C@]12C[C@H](CC(=O)NCc3ccc(OC)c(OC)c3)C(=O)N(Cc3ccccc3)C1=C[C@H](C(C)(C)C)O[C@@H]2C | -1 | / | / | 1 | -1 | 2
Cc1nc(-c2ccc(NC(=O)/C=C\C(=O)O)cc2)cs1 | -1 | -2 | -3 | 9 | -1 | 0
Cc1ccc2[nH]cc(CCNC(=O)c3ccco3)c2c1 | 0 | 0 | 97* | 0 | 4 | 0
CCn1c(SCC(=O)N(C)c2ccccc2)nc2c([nH]c3ccccc32)c1=O | 1 | 1 | 72* | 1 | 3 | -3
CCOc1ccc(N(CC(=O)Nc2cc(C)ccc2C)S(=O)(=O)c2c(C)[nH]c(=O)[nH]c2=O)cc1 | 0 | 1 | -3 | 0 | -1 | 0
O=S(=O)(c1ccc(OC(F)(F)F)cc1)N1CCCC(N2CCOCC2)C1 (centres undefined) | -1 | 4.6* | 1 | 2 | 0 | 0
O=C(N/N=C1\SCC(=O)N1CCc1ccccc1)c1cccs1 | -1 | -1 | 51* | -5 | -1 | 0
O=C(Nc1ccc2c(c1)OCCO2)c1cnn(-c2ccccc2)n1 | 0 | 0 | 4 | 10 | 1 | 4.2*
COc1ccc(NC(=O)CS(=O)(=O)Cc2nc(-c3ccc(C)cc3)oc2C)cc1 | -1 | 1 | -1 | 1 | 4 | 0
COc1ccc2[nH]cc(CCNC(=O)CCC3CCCCC3)c2c1 | -1 | -1 | 8 | -1 | -1 | 0
O=C(Nc1ccc(Br)cc1)OC1CC2CC1[C@H]1CCCCN1C2 (some centres undefined) | 0 | / | / | -2 | 0 | 0
CC(OC(=O)/C(C#N)=C/c1ccco1)C(=O)N(C)c1ccccc1 (centres undefined) | 2.5* | 0 | 2 | 2 | 1 | -1
O=C(CSc1nnc(-c2ccc(Cl)cc2)o1)N1CCOCC1 | 0 | -1 | 10 | 11* | 2 | 1
Cc1ccn2c(C(=O)c3ccc(Cl)cc3)cnc2c1 | 0 | 1 | 0 | 13* | 5 | 3.9*
COc1ccc(C2=NN(C(=O)CSc3nc4ncc(Cl)cc4[nH]3)C(c3ccco3)C2)cc1 (centres undefined) | -1 | -1 | 47* | 0 | -2 | -2
Cc1sc(NC(=O)CSC2=NCCS2)nc1-c1ccccc1 | -2 | -2 | 23 | -3 | -2 | -2
Cc1ccc(NC(=O)c2ccc(Cl)c(S(=O)(=O)NCC3CCCO3)c2)c(O)c1 (centres undefined) | 0 | 1 | 62* | -1 | 5 | -1
Cc1nc2c(ccc3nc(NC(=O)C(c4ccccc4)c4ccccc4)sc32)s1 | 2.5* | -1 | 13 | 0 | 5 | 0
O=C(NCc1ccc(Cl)cc1Cl)C(=O)N1CCCCC1 | -1 | 0 | 0 | -1 | 0 | 0
CN1C(=O)/C(=C/c2ccccc2OCc2ccc(F)cc2)N(C)C1=S | -1 | -2 | 78* | -1 | 0 | -1
Cc1ccc(-n2c(COc3cccc(C)c3)n[nH]c2=S)cc1 | -1 | 4.8* | 4 | -1 | -2 | 1
Cc1cc(C(=O)NNC(=O)c2sccc2C)c(C)o1 | 0 | 1 | 6 | 3 | 1 | 4.3*
Cc1cc(C)n2nc(SCC(=O)N3CCc4ccccc43)nc2n1 | -2 | 0 | 38 | 0 | -1 | 0
SMILES | ssDAF12 agonist | DAX1 inh-1 | AHR activator | hgDAF12 agonist | hcDAF-12 act | DAX1 inh-2
N#Cc1cnn2cc(-c3ncc(C(F)(F)F)cc3Cl)cnc12 | -2 | 0 | -8 | 2 | -1 | -1
Cc1ccc(Nc2nc(C(=O)NCc3ccco3)cs2)cc1 | -2 | -1 | 52* | 2 | -2 | -1
O=C(CNc1cccc(C(F)(F)F)c1)N/N=C/c1cccc(Br)c1 | 0 | -1 | 101* | 2 | -1 | 0
OC1CCN(Cc2cccc3ccccc23)CC1 | -1 | 5.0* | 1 | 2 | -1 | 0
CC1CCc2cc(F)ccc2N1C(=O)c1ccc2c(c1)OCO2 (centres undefined) | -2 | -1 | 22 | 0 | -2 | -1
COc1ccc(-c2cc(C(=O)N3CCCCCC3)c3ccccc3n2)cc1OC | -1 | 1 | / | -2 | -1 | 0
